Test results reported in PubChem BioAssay (EPA / NIEHS).
Inconclusive results are not listed. Active and inactive are the calls of the source. The calls were made as follows, unless noted: active = hit-call score of the fitted dose curve at least 0.9, where 1 is the maximum; inconclusive = response in the unintended direction; inactive = score below 0.9.

What was measured:
[1] = ATG_TAL_CIS: Attagene CIS-FACTORIAL HepG2 Assay for human TAL Basal Promoter (AID 2282966; active = hit-call score of the fitted dose curve at least 0.9, where 1 is the maximum; inactive = score below 0.9;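 also: background control endpoint measuring basal TAL promoter reporter mRNA not a specific factor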); conditions: HepG2 Attagene cis-factorial TAL promoter reporter; actives raise or lower the signal
Method in brief: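 Human hepatoma HepG2 cells, transfected with promoter-regulated reporter units, were treated 24 h. Reporter transcript levels, measured through RT-PCR and capillary electrophoresis, were fitted for gain or loss relative to DMSO.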

[2] = ATG_TGFb_CIS: Attagene CIS-FACTORIAL HepG2 Assay for human Transforming Growth Factor (TGF) (AID 2282967; active = hit-call score of the fitted dose curve at least 0.9, where 1 is the maximum; inactive = score below 0.9); conditions: HepG2 Attagene CIS TGFb reporter, mRNA transcription; actives raise or lower the signal
Method in brief: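 Bidirectional fitting relative to DMSO gave the endpoint. Underlying data: reporter mRNA from HepG2 cells carrying transiently transfected cis-regulated reporter constructs, harvested 24 h after dosing and analyzed by RT-PCR and capillary electrophoresis.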

[3] = ATG_VDRE_CIS: Attagene CIS-FACTORIAL HepG2 Assay for human Vitamin D Receptor Element (VDRE) (AID 2282968; active = hit-call score of the fitted dose curve at least 0.9, where 1 is the maximum; inactive = score below 0.9); conditions: HepG2 VDRE cis-reporter transcription, actives raise or lower the signal
Method in brief: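 Readout is VDRE-driven reporter mRNA reflecting endogenous factor activity in human HepG2 cells, sampled 24 h post-dose. Quantification used labelled RT-PCR products separated by capillary electrophoresis; bidirectional analysis relative to DMSO.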

[4] = biological target: X-box-binding protein 1 (Homo sapiens) (UniProt P17861); experiment: ATG_Xbp1_CIS: Attagene CIS-FACTORIAL HepG2 Assay for human X-box Binding Protein 1 (XBP1) (AID 2282972; active = hit-call score of the fitted dose curve at least 0.9, where 1 is the maximum; inactive = score below 0.9); conditions: HepG2 XBP1 cis-element reporter, Attagene multiplex; actives raise or lower the signal
Method in brief: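 Multiplexed cis-reporter readout in transfected HepG2 liver cells. Exposure lasted 24 hours. Activity in either direction was fitted against DMSO as negative control and baseline.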

[5] = ATG_GAL4_TRANS: Attagene TRANS-FACTORIAL HepG2 Assay for GAL4 (Internal Marker) (AID 2282976); conditions: HepG2 Attagene TRANS GAL4 internal marker reporter
Method in brief: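 Liver HepG2 line bearing multiplexed GAL4-UAS reporter constructs; 24 h chemical treatment. Transcripts were quantified as fluorescent fragments on capillary electrophoresis after RT-PCR and HpaI cut, with activity fitted upward from DMSO.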

[6] = biological target: Bile acid receptor (Homo sapiens) (UniProt Q96RI1); experiment: ATG_FXR_TRANS: Attagene TRANS-FACTORIAL HepG2 Assay for Farnesoid X Receptor (FXR) (AID 2282979); conditions: HepG2 Attagene TRANS FXR-GAL4 reporter transcription;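 also: hits raise reporter mRNA above DMSO so AC50 marks FXR activation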
Method in brief: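 After 24 h chemical treatment of transfected HepG2 cells, GAL4-UAS reporter transcripts driven by an exogenous FXR-GAL4 fusion were measured by RT-PCR and capillary electrophoresis. Increases over DMSO were fitted.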

[7] = biological target: Oxysterols receptor LXR-alpha (Homo sapiens) (UniProt Q13133); experiment: ATG_LXRa_TRANS: Attagene TRANS-FACTORIAL HepG2 Assay for human Liver X Receptor alpha (LXRa) (AID 2282980); conditions: HepG2 Attagene TRANS reporter, LXRa transactivation
Method in brief: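 In this multiplexed TRANS system, compounds act on HepG2 cells carrying GAL4-UAS reporter units and a receptor-GAL4 fusion for 24 h. Induced reporter RNA is amplified, fluorescently labelled and sized by capillary electrophoresis, with DMSO as baseline.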

[8] = biological target: Hepatocyte nuclear factor 4-alpha (Homo sapiens) (UniProt P41235); experiment: ATG_HNF4a_TRANS: Attagene TRANS-FACTORIAL HepG2 Assay for human Hepatocyte Nuclear Factor 4 alpha (HNF4a) (AID 2282982); conditions: HepG2 HNF4a transactivation reporter, mRNA readout
Method in brief: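 Activity of an exogenous HNF4a–Gal4 fusion scored as induced GAL4-UAS reporter transcripts after 24 h chemical exposure of transfected human HepG2 cells. Read-out via RT-PCR with 6-FAM labelling and capillary electrophoresis; rise over DMSO baseline.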

[9] = ATG_M_06_TRANS: Attagene TRANS-FACTORIAL HepG2 Assay for M06 Transcription Factor (Internal Marker) (AID 2282983); conditions: HepG2 Attagene TRANS M06 internal marker reporter
Method in brief: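 Multi-reporter-transfected HepG2, 24 h treatment; reporter transcripts quantified via RT-PCR, primer-extension labelling and CE. DMSO-normalized gain-of-signal fit.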

[10] = biological target: Transcriptional activator Myb (Homo sapiens) (UniProt P10242); experiment: ATG_Myb_CIS: Attagene CIS-FACTORIAL HepG2 Assay for human Myeloblastosis (Myb) Proto-Oncogene Transcription Factor (AID 2282986; active = hit-call score of the fitted dose curve at least 0.9, where 1 is the maximum; inactive = score below 0.9); conditions: HepG2 Attagene CIS-FACTORIAL Myb reporter transcription; actives raise or lower the signal
Method in brief: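 HepG2 cells were transiently transfected with cis-regulated multiple reporter transcription units reflecting endogenous Myb activity, then exposed to compound for 24 hours. Reporter mRNA was measured by RT-PCR with capillary electrophoresis; bidirectional fitting versus DMSO baseline.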

[11] = biological target: Nuclear respiratory factor 1 (Homo sapiens) (UniProt Q16656); experiment: ATG_NRF1_CIS: Attagene CIS-FACTORIAL HepG2 Assay for human Nuclear Respiratory Factor 1 (NRF1) Orphan Gene (AID 2282987; active = hit-call score of the fitted dose curve at least 0.9, where 1 is the maximum; inactive = score below 0.9); conditions: HepG2 NRF1 cis-element reporter, Attagene multiplex; actives raise or lower the signal
Method in brief: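 HepG2 cells transiently transfected with multiple reporter transcription units under cis-regulatory promoter control, so endogenous transcription-factor activity is read. After 24 h compound exposure, reporter mRNA quantified by RT-PCR, fluorescent labelling, HpaI digestion and capillary electrophoresis; bidirectional fitting versus DMSO.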

[12] = biological target: Estrogen-related receptor gamma (Homo sapiens) (UniProt P62508); experiment: ATG_ERRg_TRANS: Attagene TRANS-FACTORIAL HepG2 Assay for human Estrogen-Related Receptor gamma (ERRg) (AID 2282977); conditions: HepG2 Attagene TRANS reporter, ERRg transactivation;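 also: hits increase reporter signal over DMSO so potencies reflect activators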
Method in brief: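 Exogenous NR-Gal4 chimera activity measured as reporter transcript induction after 24 h in transiently transfected HepG2 cells. RNA reverse-transcribed, PCR-amplified, 6-FAM-labelled and resolved by capillary electrophoresis; increase over DMSO baseline.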

[13] = biological target: Glucocorticoid receptor (Homo sapiens) (UniProt P04150); experiment: ATG_GR_TRANS: Attagene TRANS-FACTORIAL HepG2 Assay for human Glucocorticoid Receptor (GR) (AID 2282978); conditions: HepG2 Attagene TRANS GR reporter, mRNA transcription;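 also: activators score as hits since higher reporter transcript over DMSO is fitted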
Method in brief: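 HepG2 cells transiently transfected with multiplexed reporter units in which chimeric NR-GAL4 proteins drive GAL4-UAS reporters; 24 h compound exposure. Reporter mRNA measured by RT-PCR, 6-FAM labelling, HpaI digestion and capillary electrophoresis; gain-of-signal fitted versus DMSO.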

[14] = ATG_M_32_TRANS: Attagene TRANS-FACTORIAL HepG2 Assay for M32 Transcription Factor (Internal Marker) (AID 2282984); conditions: HepG2 Attagene TRANS M32 internal marker reporter
Method in brief: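 Internal background reporter in transfected HepG2: after 24 h chemical exposure, RNA reverse-transcribed, reporter cDNA amplified, fluorescently labelled and HpaI-cut, then sized by capillary electrophoresis. Gain of signal fitted against DMSO control.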

[15] = biological target: Nuclear receptor subfamily 4 group A member 2 (Homo sapiens) (UniProt P43354); experiment: ATG_NURR1_TRANS: Attagene TRANS-FACTORIAL HepG2 Assay for human Nuclear Receptor Related Protein 1 (NURR1) (AID 2282985); conditions: HepG2 Attagene TRANS reporter, mRNA readout
Method in brief: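 Reporter transcript induction, measured by RT-PCR with fluorescent labelling, HpaI digestion and capillary electrophoresis, after 24 hr dosing of human HepG2 cells transiently expressing an exogenous NR-Gal4 fusion with GAL4-UAS-driven reporters; DMSO as baseline.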

[16] = ATG_M_19_TRANS: Attagene TRANS-FACTORIAL HepG2 Assay for M19 Transcription Factor (Internal Marker) (AID 2282974); conditions: HepG2 Attagene TRANS-FACTORIAL M19 internal marker reporter
Method in brief: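 HepG2 cells transiently transfected with multiple GAL4-UAS reporter transcription units were exposed to chemicals for 24 h. Reporter mRNA was read by RT-PCR, 6-FAM primer extension, HpaI digestion and capillary electrophoresis; gain of signal fitted relative to DMSO.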

[17] = biological target: Oxysterols receptor LXR-beta (Homo sapiens) (UniProt P55055); experiment: ATG_LXRb_TRANS: Attagene TRANS-FACTORIAL HepG2 Assay for human Liver X Receptor beta (LXRb) (AID 2282981); conditions: HepG2 Attagene TRANS GAL4-LXRb reporter, mRNA
Method in brief: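 After 24 h chemical treatment of transfected HepG2 cells carrying exogenous NR-Gal4 chimeras, reporter mRNA was quantified by fluorescent RT-PCR and capillary electrophoresis; activity taken as increase over DMSO controls.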

[18] = biological target: Nuclear receptor subfamily 1 group I member 3 (Homo sapiens) (UniProt Q14994); experiment: ATG_CAR_TRANS: Attagene TRANS-FACTORIAL HepG2 Assay for human Constitutive Androstane Receptor (CAR) (AID 2282969); conditions: HepG2 Attagene TRANS-FACTORIAL CAR reporter;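 also: activators raise reporter mRNA above DMSO so AC50 marks induction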
Method in brief: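 Signal is reporter mRNA induction relative to DMSO, measured 24 h after dosing by RT-PCR with fluorescent primer extension and capillary electrophoresis. Human HepG2 liver cells carried transiently transfected chimeric NR-Gal4/GAL4-UAS reporter constructs.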

Measured: AC50

Chain of Oxysterols receptor LXR-beta (Homo sapiens) (P55055 whole entry, looked up, the tested form may be a part): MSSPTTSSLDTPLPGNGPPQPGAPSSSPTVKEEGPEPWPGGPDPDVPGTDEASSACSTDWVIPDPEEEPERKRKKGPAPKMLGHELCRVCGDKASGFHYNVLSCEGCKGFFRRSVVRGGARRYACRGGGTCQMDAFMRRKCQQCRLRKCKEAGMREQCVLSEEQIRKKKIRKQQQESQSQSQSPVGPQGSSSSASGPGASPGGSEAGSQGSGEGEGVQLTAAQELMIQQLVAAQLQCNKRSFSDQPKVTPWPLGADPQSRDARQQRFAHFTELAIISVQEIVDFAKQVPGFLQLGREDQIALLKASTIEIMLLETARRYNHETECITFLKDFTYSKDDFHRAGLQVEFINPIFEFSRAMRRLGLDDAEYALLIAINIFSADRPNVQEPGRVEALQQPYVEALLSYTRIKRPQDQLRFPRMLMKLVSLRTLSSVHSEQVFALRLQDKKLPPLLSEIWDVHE
Chain of Estrogen-related receptor gamma (Homo sapiens) (P62508 whole entry, looked up, the tested form may be a part): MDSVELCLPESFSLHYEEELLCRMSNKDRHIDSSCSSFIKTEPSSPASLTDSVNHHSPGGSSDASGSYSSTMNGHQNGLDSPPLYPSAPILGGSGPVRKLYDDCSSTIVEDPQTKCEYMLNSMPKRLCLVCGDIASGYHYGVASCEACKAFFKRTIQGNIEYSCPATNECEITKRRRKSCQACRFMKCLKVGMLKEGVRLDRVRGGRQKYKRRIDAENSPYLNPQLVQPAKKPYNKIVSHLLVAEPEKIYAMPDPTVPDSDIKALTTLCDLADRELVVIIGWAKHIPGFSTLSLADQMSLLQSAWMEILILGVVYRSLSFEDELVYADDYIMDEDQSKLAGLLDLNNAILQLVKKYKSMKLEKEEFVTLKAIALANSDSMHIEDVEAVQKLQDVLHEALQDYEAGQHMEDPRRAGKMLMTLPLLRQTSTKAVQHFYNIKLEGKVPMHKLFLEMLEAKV
Chain of Bile acid receptor (Homo sapiens) (Q96RI1 whole entry, looked up, the tested form may be a part): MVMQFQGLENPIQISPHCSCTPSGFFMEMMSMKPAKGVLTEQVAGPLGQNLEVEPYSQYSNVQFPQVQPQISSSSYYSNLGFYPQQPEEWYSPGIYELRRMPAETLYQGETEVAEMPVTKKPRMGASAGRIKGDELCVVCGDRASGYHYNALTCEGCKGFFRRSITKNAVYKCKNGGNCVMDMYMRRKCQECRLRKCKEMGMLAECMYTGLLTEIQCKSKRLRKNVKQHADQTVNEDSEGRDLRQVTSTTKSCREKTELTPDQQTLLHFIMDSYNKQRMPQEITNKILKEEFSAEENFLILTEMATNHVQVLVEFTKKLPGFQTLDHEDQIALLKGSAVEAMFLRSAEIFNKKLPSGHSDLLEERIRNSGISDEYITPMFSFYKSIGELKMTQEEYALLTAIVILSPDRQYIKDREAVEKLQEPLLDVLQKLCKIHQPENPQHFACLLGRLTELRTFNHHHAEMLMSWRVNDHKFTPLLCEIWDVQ
Chain of Glucocorticoid receptor (Homo sapiens) (P04150 whole entry, looked up, the tested form may be a part): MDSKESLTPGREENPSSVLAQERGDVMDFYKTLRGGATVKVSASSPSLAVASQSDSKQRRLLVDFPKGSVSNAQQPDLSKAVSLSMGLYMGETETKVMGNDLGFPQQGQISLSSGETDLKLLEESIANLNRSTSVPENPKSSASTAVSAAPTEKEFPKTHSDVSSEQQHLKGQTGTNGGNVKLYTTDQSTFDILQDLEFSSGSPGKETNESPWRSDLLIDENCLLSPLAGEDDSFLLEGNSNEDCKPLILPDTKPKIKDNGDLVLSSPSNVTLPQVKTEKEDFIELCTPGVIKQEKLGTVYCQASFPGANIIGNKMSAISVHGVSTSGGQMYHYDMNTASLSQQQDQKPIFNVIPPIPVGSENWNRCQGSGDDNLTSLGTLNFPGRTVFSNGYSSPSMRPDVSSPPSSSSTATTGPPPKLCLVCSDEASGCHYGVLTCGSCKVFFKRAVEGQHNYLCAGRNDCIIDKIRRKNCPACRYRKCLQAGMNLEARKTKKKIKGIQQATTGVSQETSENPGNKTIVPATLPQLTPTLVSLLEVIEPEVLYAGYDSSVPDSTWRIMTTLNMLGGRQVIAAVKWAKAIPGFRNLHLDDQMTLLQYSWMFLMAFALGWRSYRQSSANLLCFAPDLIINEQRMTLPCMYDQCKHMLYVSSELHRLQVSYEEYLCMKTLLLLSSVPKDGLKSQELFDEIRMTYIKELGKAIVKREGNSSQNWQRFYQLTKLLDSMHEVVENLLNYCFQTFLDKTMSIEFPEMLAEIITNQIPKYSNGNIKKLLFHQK
Chain of Oxysterols receptor LXR-alpha (Homo sapiens) (Q13133 whole entry, looked up, the tested form may be a part): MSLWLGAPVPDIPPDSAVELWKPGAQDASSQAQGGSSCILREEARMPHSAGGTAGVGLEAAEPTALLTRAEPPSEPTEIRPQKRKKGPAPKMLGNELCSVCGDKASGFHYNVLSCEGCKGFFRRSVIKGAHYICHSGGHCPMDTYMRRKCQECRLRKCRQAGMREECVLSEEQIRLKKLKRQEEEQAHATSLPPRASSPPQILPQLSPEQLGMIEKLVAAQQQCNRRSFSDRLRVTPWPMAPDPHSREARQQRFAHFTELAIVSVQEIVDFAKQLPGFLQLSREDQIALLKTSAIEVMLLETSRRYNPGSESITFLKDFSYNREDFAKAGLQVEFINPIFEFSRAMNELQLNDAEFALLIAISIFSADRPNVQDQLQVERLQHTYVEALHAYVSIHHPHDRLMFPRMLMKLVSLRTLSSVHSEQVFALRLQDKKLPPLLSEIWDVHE
Chain of X-box-binding protein 1 (Homo sapiens) (P17861 whole entry, looked up): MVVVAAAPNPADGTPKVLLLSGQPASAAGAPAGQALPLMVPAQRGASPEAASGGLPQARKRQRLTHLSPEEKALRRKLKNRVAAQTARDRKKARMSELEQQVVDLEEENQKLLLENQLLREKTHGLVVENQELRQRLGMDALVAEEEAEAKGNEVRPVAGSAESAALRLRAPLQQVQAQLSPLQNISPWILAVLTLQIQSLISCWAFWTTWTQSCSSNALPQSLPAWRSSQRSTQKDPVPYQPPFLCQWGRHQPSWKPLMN
Chain of Nuclear receptor subfamily 4 group A member 2 (Homo sapiens) (P43354 whole entry, looked up, the tested form may be a part): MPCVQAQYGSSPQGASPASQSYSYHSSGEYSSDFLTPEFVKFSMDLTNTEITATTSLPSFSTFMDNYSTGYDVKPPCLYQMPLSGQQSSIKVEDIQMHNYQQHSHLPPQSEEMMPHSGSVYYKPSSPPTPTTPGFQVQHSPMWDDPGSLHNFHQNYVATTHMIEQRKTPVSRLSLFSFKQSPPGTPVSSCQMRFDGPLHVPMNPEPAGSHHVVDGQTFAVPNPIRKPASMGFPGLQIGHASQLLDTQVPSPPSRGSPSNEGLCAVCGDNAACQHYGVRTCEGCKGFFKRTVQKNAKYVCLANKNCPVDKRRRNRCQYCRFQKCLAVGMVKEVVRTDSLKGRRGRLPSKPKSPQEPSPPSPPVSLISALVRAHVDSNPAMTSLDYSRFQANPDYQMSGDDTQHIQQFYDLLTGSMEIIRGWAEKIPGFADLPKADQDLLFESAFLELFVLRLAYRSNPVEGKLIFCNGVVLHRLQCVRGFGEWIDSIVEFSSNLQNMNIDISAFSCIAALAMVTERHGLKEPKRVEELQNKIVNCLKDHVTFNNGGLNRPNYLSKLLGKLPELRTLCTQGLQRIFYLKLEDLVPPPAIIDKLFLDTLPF
Chain of Hepatocyte nuclear factor 4-alpha (Homo sapiens) (P41235 whole entry, looked up, the tested form may be a part): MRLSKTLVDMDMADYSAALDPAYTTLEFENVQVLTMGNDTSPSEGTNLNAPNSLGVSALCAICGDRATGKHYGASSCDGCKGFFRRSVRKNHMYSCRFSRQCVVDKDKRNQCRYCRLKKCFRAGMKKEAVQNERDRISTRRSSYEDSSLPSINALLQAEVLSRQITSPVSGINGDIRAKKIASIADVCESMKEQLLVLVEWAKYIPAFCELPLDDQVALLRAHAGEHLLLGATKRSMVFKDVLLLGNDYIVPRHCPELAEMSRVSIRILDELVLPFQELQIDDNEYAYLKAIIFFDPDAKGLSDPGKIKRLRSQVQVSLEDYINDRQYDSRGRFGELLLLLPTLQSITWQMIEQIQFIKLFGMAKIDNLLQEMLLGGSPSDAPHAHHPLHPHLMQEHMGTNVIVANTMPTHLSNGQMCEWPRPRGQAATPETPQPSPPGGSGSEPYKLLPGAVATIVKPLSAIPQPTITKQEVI
Chain of Nuclear receptor subfamily 1 group I member 3 (Homo sapiens) (Q14994 whole entry, looked up, the tested form may be a part): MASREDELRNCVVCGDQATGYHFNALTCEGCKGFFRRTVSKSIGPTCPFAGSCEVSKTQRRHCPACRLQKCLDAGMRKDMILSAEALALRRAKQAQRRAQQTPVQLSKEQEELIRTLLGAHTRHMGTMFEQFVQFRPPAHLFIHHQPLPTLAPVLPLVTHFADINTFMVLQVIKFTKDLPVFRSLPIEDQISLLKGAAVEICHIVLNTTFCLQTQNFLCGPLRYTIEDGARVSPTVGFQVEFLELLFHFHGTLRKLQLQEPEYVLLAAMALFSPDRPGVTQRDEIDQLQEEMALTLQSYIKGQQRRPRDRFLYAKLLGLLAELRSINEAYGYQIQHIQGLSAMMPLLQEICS
Chain of Nuclear respiratory factor 1 (Homo sapiens) (Q16656 whole entry, looked up): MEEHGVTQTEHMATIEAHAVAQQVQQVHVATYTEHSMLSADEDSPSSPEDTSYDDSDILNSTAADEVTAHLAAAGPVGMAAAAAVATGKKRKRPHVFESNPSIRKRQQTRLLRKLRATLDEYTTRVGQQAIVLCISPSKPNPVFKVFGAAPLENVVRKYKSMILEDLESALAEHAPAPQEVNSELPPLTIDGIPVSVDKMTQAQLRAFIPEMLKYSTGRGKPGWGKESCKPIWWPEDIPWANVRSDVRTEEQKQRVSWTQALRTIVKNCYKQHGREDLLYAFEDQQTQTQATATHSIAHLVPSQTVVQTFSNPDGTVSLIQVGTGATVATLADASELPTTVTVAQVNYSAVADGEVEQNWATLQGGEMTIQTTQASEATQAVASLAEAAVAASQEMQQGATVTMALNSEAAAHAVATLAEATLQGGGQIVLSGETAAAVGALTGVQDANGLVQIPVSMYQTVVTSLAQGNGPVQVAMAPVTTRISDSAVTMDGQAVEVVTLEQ

OCc1ccc(Cl)cc1Cl
not listed: [12] | [13] | [14] | [15] | [16] | [17] | [18]
inactive: all other assays above

COC(=O)c1ccc([N+](=O)[O-])cc1
not listed: [6] | [7] | [16] | [17] | [18]
inactive: all other assays above

CS(=O)(=O)OCCCCOS(C)(=O)=O
inactive: [1] | [2] | [3] | [4] | [16] | [9] | [10] | [11]

Cc1cc(=O)oc2cc(N(C)C)ccc12
not listed: [8] | [11] | [12] | [15] | [16] | [18]
inactive: all other assays above

CC(C)C[C@H](NC(=O)OCC1c2ccccc2-c2ccccc21)C(=O)O
not listed: [3] | [11] | [12] | [13] | [14] | [15]
inactive: all other assays above

O=C1CCCC=CCCCCCCCCCC1
inactive: [1] | [2] | [6] | [7] | [9] | [10] | [11]
active: [3] 18.4 µM | [4] 55.6 µM | [15] 26.5 µM

CCCC1O[C@@H]2C[C@H]3[C@@H]4CCC5=CC(=O)C=C[C@]5(C)[C@H]4[C@@H](O)C[C@]3(C)[C@]2(C(=O)CO)O1 (stereo partly specified)
inactive: [1] | [3] | [4] | [6] | [9] | [15] | [10] | [11]
active: [2] 9.41 µM

COc1cc(C(C)C)ccc1C
inactive: [1] | [2] | [3] | [4] | [13] | [6] | [9] | [10]

CS(=O)(=O)c1ccc(C2=C(c3ccccc3)C(=O)OC2)cc1
not listed: [3] | [6] | [7] | [9] | [12] | [15]
inactive: all other assays above

NCc1ccco1
inactive: [1] | [2] | [3] | [16] | [5] | [6] | [8] | [14] | [10] | [11]

C=CCCCCCCCCCC
not listed: [3] | [6] | [9] | [11] | [12] | [13] | [15]
inactive: all other assays above

CC(C=O)Cc1ccc(C(C)(C)C)cc1 (stereo unspecified)
not listed: [5] | [8] | [12] | [13] | [15] | [16] | [18]
inactive: all other assays above

CC(C)(C)OC(=O)c1ccc(O)cc1
active: [3] 45.4 µM | [4] 70.3 µM
inactive: [1] | [2] | [6] | [7] | [17] | [8] | [9] | [15] | [10]

CC1C2CC(CC2C2CCCC(O)C2)C1(C)C (stereo unspecified)
inactive: [1] | [2] | [3] | [5] | [9] | [15] | [10] | [11]
active: [6] 58.4 µM | [7] 33.4 µM | [17] 62.5 µM

CC(=O)c1ccccn1
inactive: [1] | [2] | [3] | [4] | [17] | [9] | [15] | [10] | [11]

O=C1OC2(c3ccccc31)c1ccc(O)c(Br)c1Oc1c2ccc(O)c1Br
active: [3] 27.3 µM
not listed: [5] | [6] | [12] | [15] | [16] | [18]
inactive: all other assays above

CN(C)c1ccncc1
inactive: [1] | [2] | [3] | [16] | [12] | [7] | [8] | [10] | [11]

CCCSc1ccc2nc(NC(=O)OC)[nH]c2c1
inactive: [1] | [2] | [3] | [16] | [13] | [17] | [9] | [10] | [11]

Cc1cc(CCC(=O)OCCOCCOCCOC(=O)CCc2cc(C)c(O)c(C(C)(C)C)c2)cc(C(C)(C)C)c1O
not listed: [3] | [12] | [13] | [17]
inactive: all other assays above

CCOC(=O)C1OC1c1ccccc1 (stereo unspecified)
inactive: [1] | [2] | [3] | [16] | [5] | [13] | [9] | [14] | [10] | [11]

CCCCCCC(C)Nc1ccc(Nc2ccccc2)cc1 (stereo unspecified)
inactive: [1] | [2] | [4] | [6] | [7] | [17] | [9] | [10] | [11]
active: [3] 2.32 µM | [15] 39.5 µM

CCC(=O)OCCOc1ccccc1
not listed: [4] | [6] | [8] | [12] | [13] | [18]
inactive: all other assays above

COC(C)(C)CCO
inactive: [1] | [2] | [3] | [16] | [5] | [12] | [17] | [14] | [10] | [11]

CC1(C)O[C@@H]2C[C@H]3[C@@H]4CCC5=CC(=O)C=C[C@]5(C)[C@@]4(F)[C@@H](O)C[C@]3(C)[C@]2(C(=O)CO)O1
not listed: [4] | [5] | [8] | [9] | [12] | [13] | [18]
inactive: all other assays above
